Screens: PubChem, National Center for Advancing Translational Sciences (NCATS)
Sampled rows, rich in hits. Any-hit rate of the full collection: about 8.3%.
SW480 rereplic – DNA re-replication induction in SW480 cells; SW480 DNA re-replication, Hoechst DNA content imaging, 48 h; Potency, µM (series often up to 46.1 µM), without a hit: at the top dose re-replication activation, hits mostly activators; hit rate 1.8% among 340,000; AID 624297; also: potency is read from the fitted curve at half-maximal effect; % of control where 0% means no effect; nearly all actives have a fitted effect of over 55% in size
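Treated cells incubate 48 hr (37 C, 5% CO2), are stained 40 min with Hoechst, and nuclear fluorescence is enumerated; a rise in nuclei with high DNA signal marks re-replication.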
Gal4-VP16 FLuc – inhibits Gal4-VP16 luciferase reporter, ROR gamma counter-screen. Drosophila S2 Gal4-VP16 UAS-luciferase, luminescence, 20 h. Potency, µM (titrated, usually from 53.6 µM), inactives show at the top dose activity, negative = inhibition, most hits filed as inhibitors. hit rate 3.5% among 310,000;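 also: Gal4-VP16 expression switched on by copper sulfate through the metallothionein promoter; potency is read from the fitted curve at half-maximal effect; % is scaled to controls: 0 for no effect and ±100 for the full control effect; nearly all actives have a fitted effect of over 50% in size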
MCF10A rerep – inducers of DNA re-replication in MCF 10A breast cells; hit rate 2.9% among 350,000; MCF 10A DNA re-replication, Hoechst nuclear intensity, 48 h; Potency, µM (series often up to 46.1 µM), without a hit: at the highest dose activity, positive = re-replication, most hits filed as activators; AID 624296; also: potency is read from the fitted curve at half-maximal effect; % of control where 0% means no effect; nearly all actives have a fitted effect of over 50% in size
RORgamma inh – blocks mouse ROR gamma transcriptional activity; Drosophila S2 Gal4-RORgamma UAS-luciferase reporter, 20 h; P51450; Potency, µM (series often up to 53.6 µM), for inactives: at the top dose activity change, negative = inhibition, actives largely listed as inhibitors; hit rate 5.4% among 310,000; also: potency is read from the fitted curve at half-maximal effect; % is scaled to controls: 0 for no effect and ±100 for the full control effect; nearly all actives have a fitted effect of over 60% in size
Target sequence (P51450 whole entry, looked up, the tested form may be a part): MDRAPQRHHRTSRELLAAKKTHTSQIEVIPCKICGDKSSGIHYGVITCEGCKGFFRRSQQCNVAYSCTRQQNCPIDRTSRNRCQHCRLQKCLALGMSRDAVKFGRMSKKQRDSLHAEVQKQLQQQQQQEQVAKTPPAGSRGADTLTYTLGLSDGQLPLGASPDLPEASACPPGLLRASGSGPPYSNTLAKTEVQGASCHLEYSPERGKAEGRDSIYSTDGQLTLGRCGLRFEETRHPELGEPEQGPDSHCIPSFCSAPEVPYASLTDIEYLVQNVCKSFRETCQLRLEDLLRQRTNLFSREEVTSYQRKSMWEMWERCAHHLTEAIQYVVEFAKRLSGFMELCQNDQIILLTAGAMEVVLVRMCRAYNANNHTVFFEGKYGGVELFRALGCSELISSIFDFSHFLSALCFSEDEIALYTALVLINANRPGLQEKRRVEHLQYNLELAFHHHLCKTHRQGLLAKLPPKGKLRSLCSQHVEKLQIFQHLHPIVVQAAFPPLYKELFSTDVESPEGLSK
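In this cell-based reporter format, copper sulfate (700 uM final) drives Gal4–ROR gamma fusion expression from a metallothionein promoter in Drosophila Schneider cells; compounds preincubated 1 hr, reporter read after 20 hr at ambient temperature.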
BCR signal inh – blocks chronic active B-cell receptor signaling; Potency, µM (top dose mostly 46.1 µM), for inactives: at the highest dose activity change, negative = inhibition, usual class: inhibitors; hit rate 0.05% among 340,000; ABC-DLBCL IkBa-CBG/CBR reporter, luminescence ratio, 4 h; active = well fitted inhibition curve with a large enough effect in the signal ratio, with a control signal flat, not every such curve was filed as active; inconclusive = small, poorly fitted or top-dose-only effect, or effect the other way, or a change in a side signal; the % refers to the signal ratio;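 also: potency is read from the fitted curve at half-maximal effect; plate controls were basal doxycycline-induced cells for no effect and cells given 10 µM MG132 for full effect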
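TMD8 human ABC-DLBCL cells with doxycycline-inducible IκBα–green luciferase fusion and unfused red luciferase, in 0.5% FBS medium; compounds up to 46 uM, 4 h at 37C. Green/red luminescence ratio, filter-overlap corrected, fitted to concentration-response curves.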
Giardia kill – Giardia lamblia killing; Giardia lamblia trophozoite viability; activity change, % at 7.66 µM, hits read low; hit rate 0.15% among 340,000; in the data active = activity change below about -80%; inconclusive = between about -30% and that limit;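 also: parasites exposed to compound for two days anaerobically before the ATP read; % is scaled to controls: 0 for no effect and ±100 for the full control effect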
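Media and compound were dispensed first, then trophozoites at 100 cells/well; plates sat 48 hrs at 37 deg C without oxygen before ATP luminescence reagent was added and read after 15-30 min at room temperature.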
Numbers without * were called inactive; ? = inconclusive; · = not tested or not shown; [ ] = dose if it differs, or a comment. Unless noted, calls follow the shape of the dose curve; as a rule, active = well fitted curve in the direction sought with a large enough effect; inconclusive = small, poorly fitted or top-dose-only effect, or another doubt; inactive = no such curve, though single readings can be large; an effect the other way counts as inactive or inconclusive.

SMILES	SW480 rereplic	Gal4-VP16 FLuc	MCF10A rerep	RORgamma inh	BCR signal inh	Giardia kill
CC(OC(=O)c1ccncc1)C(=O)Nc1ccc([N+](=O)[O-])cc1Cl (stereo not drawn)	-16.8%	20.2%	-2.9%	6.2%	3.3%	-29.4
O=C(NCCCn1ccnc1)c1cccc(Br)c1	25.9µM*	-4.6%	-4.6%	28.6%	0.8%	-1.0
CC1CCC(C(=O)O)NC1c1cccc(N2CCCC2=O)c1 (stereo not drawn)	·	2.0%[10 µM]	·	5.5%[10 µM]	·	·
COc1cccc(C(=O)Nc2ccc3nc(N4CCN(c5ncccn5)CC4)cc(C)c3c2)c1OC	·	-5.3%	·	?	?	·
Cc1cc(F)ccc1S(=O)(=O)N1CCCOC1CNC(=O)C(=O)NCc1ccccn1 (stereo not drawn)	-10.4%	-8.3%	0.3%	12.4%	-1.3%	10.2
C=CCc1cccc(/C=N/NC(=O)C(C)Nc2ccc(C)cc2)c1O (stereo not drawn)	16.4µM*	2.82µM*	?	0.562µM*	-0.2%	10.2
Fc1ccc(-n2cc(-c3ccccc3)c3c(=S)nc[nH]c32)cc1	-0.7%	1µM*	-1.4%	1.26µM*	-7.1%	-13.9
CCc1nnc(N/N=C/c2cccs2)n1N	23.1µM*	12.6µM*	?	?	?	20.7
Cc1nc(C(C)N(C)Cc2nc(-c3ccc4c(c3)OCO4)no2)c(C)s1 (stereo not drawn)	3.66µM*	?	?	17.8µM*	?	25.5
COc1ccc(C2CC(c3ccc(OC)cc3)n3nc(NC(=O)c4cccs4)nc3N2)cc1 (stereo not drawn)	-4.2%	?	3.5%	5.01µM*	-1.4%	25.9
COc1cc(Nc2cc(C)nc3nc(C)nn23)cc(OC)c1OC	-12.3%	12.6µM*	-9.3%	-25.4%	-1.1%	-9.9
Cc1ccc(C(=O)CCS(=O)(=O)c2ccc(Cl)cc2)cc1	9.2µM*	?	3.26µM*	15.8µM*	3.7%	-4.7
COC(=O)C1=C[C@@H](C(=O)OC)[C@@H]2C3=C(C(=O)C2(C)C)[C@H](C)n2c(=O)n(-c4ccccc4)c(=O)n2[C@@H]3C1	5.17µM*	0.5%	?	-32.6%	·	2.7
CCOc1ccccc1NC(=O)c1cc(SC)ccc1Cl	18.4µM*	0.8%	?	-8.7%	0.6%	-9.3
Cc1ccc(/C=C2\SC(=S)N(CCCC(=O)Nc3ccccc3C(=O)O)C2=O)cc1	0.1%	?	?	-26.7%	?	-7.4
Cc1ccc(C(=O)N2N=C(c3ccccc3)CC2(O)C(F)(F)F)o1 (stereo not drawn)	0.5%	-10.9%	5.2%	-3.9%	?	3.4
COc1cccc(/C=C2/SC(=S)N(CC(=O)NNC(=O)c3ccccc3OC)C2=O)c1	-1.2%	?	11.5%	10µM*	1.2%	-19.7
CCOC(=O)N/N=C/c1ccc(F)cc1F	9.9%	-4.4%	-3.8%	2.3%	0.3%	6.5
O=C(N/N=C/C=C/c1ccccc1[N+](=O)[O-])c1cccnc1	2.1%	0.3%	0.9%	0.3%	-2.3%	-0.4
O=c1oc2ccccc2c(Nc2cc3ccccc3cc2O)c1[N+](=O)[O-]	?	-8.1%	2.06µM*	-10.5%	?	-9.5
CCC(=O)N1CCCc2cc(S(=O)(=O)CCC(=O)Nc3ccccc3C)ccc21	15.9%	1.7%	2.8%	-2.5%	0.3%	-7.8
COc1cc(C(C[N+](=O)[O-])c2c(C)cc3ccccn23)ccc1O (stereo not drawn)	?	?	?	15.8µM*	?	6.2
O=C(N/C(=C/c1cccc([N+](=O)[O-])c1)C(=O)N1CCOCC1)c1ccccc1Br	12.4%	-9.9%	-0.2%	-1.5%	0.3%	-3.0
COc1ccccc1NC(=O)COC(=O)c1cnccn1	-6.2%	5.2%	-3.3%	-29.8%	2.8%	-3.7
Cn1cccc1CNC(=S)Nc1cc(F)cc(F)c1	?	-13.3%	-1.6%	3.0%	-29.5%	5.5
O=C(NCc1ccco1)C1CCN(C(=O)c2cc3sccc3n2Cc2ccc(Cl)cc2)CC1	?	?	20.6µM*	?	?	4.1
Cc1ccccc1C(=O)NC(=S)Nc1ncccn1	1.5%	-10.8%	-10.0%	-16.8%	?	1.6
